Test [1] in a line: BSK_3C_TissueFactor: BioMAP Diversity Plus: 3C Assay for Tissue Factor Biomarker Activity (AID 2282997). Conditions: BioMAP 3C HUVEC, tissue factor biomarker readout; actives raise or lower the signal. In outline: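 After a 24 h chemical exposure of primary human umbilical vein endothelial cells, Tissue Factor levels were quantified by ELISA.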
Test [2] in a line: BSK_3C_uPAR: BioMAP Diversity Plus: 3C Assay for Urokinase-type plasminogen activator receptor (uPAR) Biomarker Activity (AID 2282998). The conditions noted are these: BioMAP 3C HUVEC, uPAR biomarker ELISA; actives raise or lower the signal. In outline: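 Human umbilical vein endothelial primary cells were exposed to test chemical for 24 h. Cell-surface uPAR was then quantified by ELISA, and responses were fitted bidirectionally against DMSO as negative control and baseline.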
On the technique in general: An ELISA detects its analyte on a solid surface through an enzyme-linked reagent.

The nature of test [3]: BSK_3C_VCAM1: BioMAP Diversity Plus: 3C Assay for Vascular cell adhesion molecule 1 (VCAM1) Biomarker Activity (AID 2282999). The conditions noted are these: BioMAP 3C HUVEC, VCAM1 ELISA, cytokine-stimulated; actives raise or lower the signal. In outline:
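Vascular primary endothelium (human umbilical vein) was exposed to chemicals and assayed 24 h later. VCAM-1 levels came from ELISA, with DMSO serving as baseline for bidirectional fitting.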

Test [4] can be described thus: BSK_4H_Eotaxin3: BioMAP Diversity Plus: 4H Assay for Eotaxin 3 Biomarker Activity (AID 2283000). Conditions: primary human endothelial cells (HUVEC); actives raise or lower the signal. In outline:
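Chemicals were added to human umbilical vein endothelium cultures, and Eotaxin-3 was quantified by ELISA at 24 h. Values were derived by bidirectional fitting with DMSO serving as negative control and activity baseline.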

Read-out in test [5]: Intercellular Adhesion Molecule 1 (ICAM1), ICAM1 (gene 3383)
The test can be described thus: BSK_3C_ICAM1: BioMAP Diversity Plus: 3C Assay for Intercellular Adhesion Molecule 1 (ICAM1) Biomarker Activity (AID 2283003). The conditions noted are these: primary human endothelial cells (HUVEC); actives raise or lower the signal. In outline: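 ELISA readout of ICAM1 in human umbilical vein endothelial cells in the 3C system, taken 24 h post-dose. Gain or loss of signal versus DMSO was fitted in both directions, with SRB total-protein staining run in parallel.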

A short description of test [6]: BSK_3C_Proliferation: Cell Proliferation Assessment in the BioMAP Diversity Plus: 3C Assay (AID 2283006).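 Further: potency may reflect either rise or fall in cell number versus DMSO.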 The conditions noted are these: primary human endothelial cells (HUVEC). In outline: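 Proliferation as total protein: sulforhodamine B (0.1%) stain of TCA-fixed subconfluent human umbilical vein endothelial cells, absorbance 560 nm, 48 h after dosing. Activity fitted in both directions against DMSO baseline.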

Read-out in test [7]: E-selectin (Homo sapiens) (UniProt P16581)
The test can be described thus: BSK_3C_Eselectin: BioMAP Diversity Plus: 3C Assay for Eselectin Biomarker Activity (AID 2283015).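 Further: cell surface E-selectin protein quantified by ELISA 24 h after dosing.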 Conditions: primary human endothelial cells (HUVEC); actives raise or lower the signal. In outline: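 ELISA read-out of E-selectin on endothelial monolayers after 24 h chemical treatment. Human umbilical vein primary cells served as the system, with DMSO defining baseline activity for bidirectional fitting.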

Read-out in test [8]: Interleukin-1 alpha (IL1a), IL1A (gene 3552)
The test can be described thus: BSK_BE3C_IL1a: BioMAP Diversity Plus: BE3C Assay for Interleukin-1 alpha (IL1a) Biomarker Activity (AID 2283016). The conditions noted are these: primary human bronchial epithelial cells; actives raise or lower the signal. In outline:
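IL-1a measured by ELISA after 24 h treatment of human primary bronchial epithelial cells, with gain or loss of signal fitted versus DMSO. Parallel cultures stained with SRB gauge overt cytotoxicity.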

Read-out in test [9]: Monocyte Chemoattractant Protein-1 (MCP1), CCL2 (gene 6347)
The test can be described thus: BSK_3C_MCP1: BioMAP Diversity Plus: 3C Assay for Monocyte Chemoattractant Protein-1 (MCP1) Biomarker Activity (AID 2283017). The conditions noted are these: primary human endothelial cells (HUVEC); actives raise or lower the signal. In outline: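 ELISA read-out of MCP-1 from human umbilical vein endothelial cell cultures harvested 24 h post-dosing. Gain or loss of signal was fitted relative to DMSO.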

Read-out in test [10]: Human Leukocyte Antigen - DR isotype (HLADR), HLA-DRA (gene 3122)
The test can be described thus: BSK_3C_HLADR: BioMAP Diversity Plus: 3C Assay for Human Leukocyte Antigen - DR isotype (HLADR) Biomarker Activity (AID 2283019). Conditions: primary human endothelial cells (HUVEC); actives raise or lower the signal. In outline:
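ELISA readout of surface HLA-DR on human umbilical vein endothelium, taken 24 h after chemical treatment. Gain- and loss-of-signal were both fitted relative to DMSO.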

Read-out in test [11]: Interleukin-8 (IL8), CXCL8 (gene 3576)
The test can be described thus: BSK_3C_IL8: BioMAP Diversity Plus: 3C Assay for Interleukin-8 (IL8) Biomarker Activity (AID 2283020). Conditions: primary human endothelial cells (HUVEC); actives raise or lower the signal. In outline: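 IL-8 was measured by ELISA in HUVEC cultures 24 h after chemical dosing, with gain or loss of signal fitted relative to DMSO. Parallel SRB total-protein staining tracked overt cytotoxicity.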

Read-out in test [12]: Monokine induced gamma interferon (MIG), CXCL9 (gene 4283)
In words: BSK_3C_MIG: BioMAP Diversity Plus: 3C Assay for Monokine induced gamma interferon (MIG) Biomarker Activity (AID 2283021). Conditions: primary human endothelial cells (HUVEC); actives raise or lower the signal. In outline: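 ELISA measurement of MIG in human umbilical vein endothelial cells 24 h after treatment. Cytotoxicity tracked by SRB staining in parallel cultures; gain or loss of signal fitted relative to DMSO.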

The nature of test [13]: BSK_3C_SRB: Viability Assessment in the BioMAP Diversity Plus: 3C Assay (AID 2283023).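 Further: fitted both ways against DMSO so a hit may be signal rise or drop.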 The conditions noted are these: primary human endothelial cells (HUVEC). In outline:
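Absorbance at 560 nm of sulforhodamine B-stained (0.1%) total protein served as a cytotoxicity readout in human umbilical vein endothelial cells, 24 h after chemical treatment. Signal was fitted bidirectionally relative to DMSO.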

Read-out in test [14]: Matrix Metallopeptidase 1 (MMP1), MMP1 (gene 4312)
In words: BSK_BE3C_MMP1: BioMAP Diversity Plus: BE3C Assay for Matrix Metallopeptidase 1 (MMP1) Biomarker Activity (AID 2283024). Conditions: primary human bronchial epithelial cells; actives raise or lower the signal. In outline: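 ELISA measurement of MMP-1 after 24 h compound exposure of primary human bronchial epithelial cells. Changes in either direction fitted relative to DMSO; parallel SRB staining checked overt cytotoxicity.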

Read-out in test [15]: Pselectin, SELP (gene 6403)
The test can be described thus: BSK_4H_Pselectin: BioMAP Diversity Plus: 4H Assay for Pselectin Biomarker Activity (AID 2283026). Conditions: primary human endothelial cells (HUVEC); actives raise or lower the signal. In outline: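 ELISA of surface P-selectin on HUVEC, 24 h after dosing, with parallel SRB staining (0.1% after 10% TCA fixation, 560 nm) for overt cytotoxicity. Activity fitted in both directions relative to DMSO.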

Test [16] can be described thus: BSK_4H_SRB: Viability Assessment in the BioMAP Diversity Plus: 4H Assay (AID 2283027).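 Further: cells exposed to compound for 24 h before staining.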 The conditions noted are these: primary human endothelial cells (HUVEC). In outline: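 Cytotoxicity readout: sulforhodamine B (0.1%) staining of total protein after 10% TCA fixation, measured at 560 nm in human umbilical vein endothelium at 24 h. DMSO set the baseline; fitting was bidirectional.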

Test [17] can be described thus: BSK_BE3C_SRB: Viability Assessment in the BioMAP Diversity Plus: BE3C Assay (AID 2283028). The conditions noted are these: primary human bronchial epithelial cells. In outline: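 Cells (human bronchial epithelial, primary) are treated with chemicals, and after 24 h the parallel cultures are fixed in 10% TCA. These are then stained with 0.1% SRB and read at 560 nm. Gain or loss of signal is fitted relative to DMSO.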

Read-out in test [18]: Thrombomodulin, THBD (gene 7056)
In words: BSK_3C_Thrombomodulin: BioMAP Diversity Plus: 3C Assay for Thrombomodulin Biomarker Activity (AID 2283029). The conditions noted are these: primary human endothelial cells (HUVEC); actives raise or lower the signal. In outline: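 ELISA measurement of thrombomodulin on HUVEC surface 24 h after chemical dosing; activity fitted in both directions relative to DMSO vehicle.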

Read-out in test [19]: Urokinase-type plasminogen activator receptor (uPAR), PLAUR (gene 5329)
In words: BSK_4H_uPAR: BioMAP Diversity Plus: 4H Assay for Urokinase-type plasminogen activator receptor (uPAR) Biomarker Activity (AID 2283030). The conditions noted are these: primary human endothelial cells (HUVEC); actives raise or lower the signal. In outline: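 Cell-surface uPAR ELISA signal, measured 24 h after dosing human umbilical vein endothelial cells, was analyzed with bidirectional fitting relative to DMSO. Parallel SRB staining of total protein tracked overt cytotoxicity.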

Read-out in test [20]: Vascular endothelial growth factor receptor 2 (Homo sapiens) (UniProt P35968)
In words: BSK_4H_VEGFRII: BioMAP Diversity Plus: 4H Assay for Vascular endothelial growth factor receptor 2 (VEGFR2) Biomarker Activity (AID 2283031).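 On AC50: cell-surface VEGFR2 protein level quantified by ELISA.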 Conditions: primary human endothelial cells (HUVEC); actives raise or lower the signal. In outline:
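ELISA read-out of VEGFRII in primary human umbilical vein endothelium, taken 24 h after chemical treatment. Responses are expressed relative to DMSO, with bidirectional fitting.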

“And” between values parts separate entries of the source, which are not always exact repeats. Equal values may be shown once. A structure can be active in one record and inactive in another. The source made the active and inactive calls. How the source made its calls: active means hit-call score of the fitted dose curve at least 0.9, where 1 is the maximum; inactive means score below 0.9.

E-selectin (Homo sapiens), sequence (P16581 whole entry, looked up): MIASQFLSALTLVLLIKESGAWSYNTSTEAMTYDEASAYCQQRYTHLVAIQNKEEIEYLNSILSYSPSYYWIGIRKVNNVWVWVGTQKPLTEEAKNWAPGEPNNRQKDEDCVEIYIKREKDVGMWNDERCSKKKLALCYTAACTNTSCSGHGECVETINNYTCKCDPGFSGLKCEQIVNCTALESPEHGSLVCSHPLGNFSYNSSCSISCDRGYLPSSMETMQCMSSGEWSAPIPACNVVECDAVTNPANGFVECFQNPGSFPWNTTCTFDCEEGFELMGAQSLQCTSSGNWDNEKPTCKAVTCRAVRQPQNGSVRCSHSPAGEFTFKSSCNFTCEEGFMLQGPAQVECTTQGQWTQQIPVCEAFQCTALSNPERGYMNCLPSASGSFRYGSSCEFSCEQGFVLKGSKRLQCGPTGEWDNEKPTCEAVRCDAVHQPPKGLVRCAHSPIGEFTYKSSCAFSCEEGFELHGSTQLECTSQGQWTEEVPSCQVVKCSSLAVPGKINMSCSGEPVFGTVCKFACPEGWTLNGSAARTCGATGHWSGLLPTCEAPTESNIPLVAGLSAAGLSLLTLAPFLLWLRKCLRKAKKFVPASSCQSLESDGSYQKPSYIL

For orientation: AC50 means the concentration giving half of the maximal activity seen. As to `[Cd+2].[Cl-].[Cl-]`, the AC50 in [1] was 1 µM (active) and 863 nM (active); in test [4], 35.7 µM (active) and 32.2 µM (active); in [6], 30.1 µM (active) and 30 µM (active); in test [10], 17 µM (active) and 10.9 µM (active); in [11], 20 µM (active); in test [15] it was 4.97 µM (active). For the same molecule, in test [20], the AC50 is 6.83 µM (active). Further, the outcome in [2], in test [3], in test [5], in [7], in test [8] and in test [9] was inactive. The outcome in test [11], in test [12], in test [13], in test [14], in [15] and in test [16] was inactive. Also, the outcome in [17], in test [18], in test [19] and in test [20] was inactive.
